Experimental data as given in PubChem BioAssay (EPA / NIEHS).
Records with an inconclusive call do not appear. Calls of active or inactive are those of the source. How the source made its calls, unless noted: active means hit-call score of the fitted dose curve at least 0.9, where 1 is the maximum; inactive means score below 0.9.

Assays:
[1] = target: human RAR-related Orphan Receptor beta (RORb), RORB (gene 6096) (UniProt Q92753); experiment: ATG_RORb_TRANS: Attagene TRANS-FACTORIAL HepG2 Assay for human RAR-related Orphan Receptor beta (RORb) (AID 2283010; active means hit-call score of the fitted dose curve at least 0.9, where 1 is the maximum)
Chain of human RAR-related Orphan Receptor beta (RORb), RORB (gene 6096) (Q92753 whole entry, looked up, the tested form may be a part): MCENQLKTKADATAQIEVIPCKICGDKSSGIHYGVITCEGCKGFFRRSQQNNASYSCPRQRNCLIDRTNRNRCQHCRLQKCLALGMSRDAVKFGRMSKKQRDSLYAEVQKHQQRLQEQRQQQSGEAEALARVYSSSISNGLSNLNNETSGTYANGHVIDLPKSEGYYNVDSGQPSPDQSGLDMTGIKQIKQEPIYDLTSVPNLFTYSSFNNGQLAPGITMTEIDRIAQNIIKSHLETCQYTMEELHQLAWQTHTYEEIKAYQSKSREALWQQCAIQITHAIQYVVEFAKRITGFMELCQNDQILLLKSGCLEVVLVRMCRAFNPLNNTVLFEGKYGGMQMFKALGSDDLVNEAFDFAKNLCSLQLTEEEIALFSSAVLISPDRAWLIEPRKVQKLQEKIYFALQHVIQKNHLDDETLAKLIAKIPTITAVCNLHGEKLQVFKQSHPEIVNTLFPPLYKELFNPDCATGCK
How it was run: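 HepG2, transient MRTU transfection (GAL4-UAS reporters, exogenous NR-Gal4 chimeras); 24 h compound exposure; total RNA → RT-PCR → 6-FAM primer extension → HpaI digest → CE fluorescence. Positive direction vs DMSO baseline.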

[2] = target: human RAR-related Orphan Receptor gamma (RORg), RORC (gene 6097) (UniProt P51449); experiment: ATG_RORg_TRANS: Attagene TRANS-FACTORIAL HepG2 Assay for human RAR-related Orphan Receptor gamma (RORg) (AID 2283011; active means hit-call score of the fitted dose curve at least 0.9, where 1 is the maximum)
Chain of human RAR-related Orphan Receptor gamma (RORg), RORC (gene 6097) (P51449 whole entry, looked up, the tested form may be a part): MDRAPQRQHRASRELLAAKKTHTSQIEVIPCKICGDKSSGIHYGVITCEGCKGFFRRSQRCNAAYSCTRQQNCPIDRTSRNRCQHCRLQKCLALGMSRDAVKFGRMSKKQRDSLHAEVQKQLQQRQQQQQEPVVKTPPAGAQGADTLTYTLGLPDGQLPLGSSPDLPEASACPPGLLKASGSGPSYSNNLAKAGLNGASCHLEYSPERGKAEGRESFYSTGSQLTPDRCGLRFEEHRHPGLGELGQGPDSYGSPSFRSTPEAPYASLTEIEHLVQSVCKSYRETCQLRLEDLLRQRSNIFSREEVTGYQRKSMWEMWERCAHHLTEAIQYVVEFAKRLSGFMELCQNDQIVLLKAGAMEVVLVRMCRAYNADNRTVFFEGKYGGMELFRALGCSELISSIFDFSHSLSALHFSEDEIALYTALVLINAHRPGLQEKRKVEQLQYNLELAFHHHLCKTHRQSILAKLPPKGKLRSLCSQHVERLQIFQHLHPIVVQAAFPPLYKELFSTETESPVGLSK
How it was run: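 Activity is scored as increase in GAL4-UAS reporter mRNA over DMSO, detected by fluorescent RT-PCR and capillary electrophoresis in HepG2 cells transiently expressing a RORg-Gal4 chimera, 24 h after dosing.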

[3] = target: human Retinoid X Receptor beta (RXRb), RXRB (gene 6257) (UniProt P28702); experiment: ATG_RXRb_TRANS: Attagene TRANS-FACTORIAL HepG2 Assay for human Retinoid X Receptor beta (RXRb) (AID 2283013; active means hit-call score of the fitted dose curve at least 0.9, where 1 is the maximum)
Chain of human Retinoid X Receptor beta (RXRb), RXRB (gene 6257) (P28702 whole entry, looked up, the tested form may be a part): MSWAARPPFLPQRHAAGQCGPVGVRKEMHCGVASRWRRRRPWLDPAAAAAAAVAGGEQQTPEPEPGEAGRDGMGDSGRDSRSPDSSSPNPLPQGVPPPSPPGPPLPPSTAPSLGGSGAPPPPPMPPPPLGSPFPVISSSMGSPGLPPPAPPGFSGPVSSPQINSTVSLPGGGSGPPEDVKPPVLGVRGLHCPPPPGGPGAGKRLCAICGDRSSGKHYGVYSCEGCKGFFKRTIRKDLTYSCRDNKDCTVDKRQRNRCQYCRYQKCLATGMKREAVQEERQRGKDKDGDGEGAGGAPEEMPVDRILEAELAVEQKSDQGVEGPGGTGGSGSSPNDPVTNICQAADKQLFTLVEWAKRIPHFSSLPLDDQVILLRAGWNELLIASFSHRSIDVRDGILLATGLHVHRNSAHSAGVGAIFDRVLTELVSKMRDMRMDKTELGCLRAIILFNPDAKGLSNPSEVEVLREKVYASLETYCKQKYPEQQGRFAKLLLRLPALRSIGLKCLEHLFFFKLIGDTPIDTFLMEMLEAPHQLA
How it was run: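 Read-out: reporter mRNA induction via RT-PCR plus capillary electrophoresis fluorescence, analysed as signal increase relative to DMSO. Cells were human HepG2, transiently transfected with GAL4-UAS reporter constructs and chimeric receptor-Gal4 fusions, dosed for 24 h.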

[4] = read-out: E-selectin (Homo sapiens) (UniProt P16581); experiment: BSK_3C_Eselectin: BioMAP Diversity Plus: 3C Assay for Eselectin Biomarker Activity (AID 2283015); conditions: primary human endothelial cells (HUVEC); actives raise or lower the signal;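 on outcome: cell surface E-selectin protein quantified by ELISA 24 h after dosing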
How it was run: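 Human vascular endothelium from umbilical vein is exposed to test chemicals for 24 h. E-selectin levels are read by ELISA and compared with DMSO controls.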

[5] = read-out: Interleukin-1 alpha (IL1a), IL1A (gene 3552); experiment: BSK_BE3C_IL1a: BioMAP Diversity Plus: BE3C Assay for Interleukin-1 alpha (IL1a) Biomarker Activity (AID 2283016); conditions: primary human bronchial epithelial cells; actives raise or lower the signal
How it was run: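 ELISA read-out of IL-1a from human lung bronchial epithelial primary cells, 24 h post-dose. Gain or loss of signal fitted relative to DMSO negative control.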

[6] = read-out: Monocyte Chemoattractant Protein-1 (MCP1), CCL2 (gene 6347); experiment: BSK_3C_MCP1: BioMAP Diversity Plus: 3C Assay for Monocyte Chemoattractant Protein-1 (MCP1) Biomarker Activity (AID 2283017); conditions: primary human endothelial cells (HUVEC); actives raise or lower the signal
How it was run: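 Endothelial cells from human umbilical vein are dosed with chemical, cultured 24 h, then assayed for MCP-1 by ELISA; both increases and decreases are modelled against DMSO controls.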

[7] = read-out: Monocyte Chemoattractant Protein-1 (MCP1), CCL2 (gene 6347); experiment: BSK_4H_MCP1: BioMAP Diversity Plus: 4H Assay for Monocyte Chemoattractant Protein-1 (MCP1) Biomarker Activity (AID 2283018); conditions: primary human endothelial cells (HUVEC); actives raise or lower the signal
How it was run: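 HUVEC primary cells, 24 h post-dose, MCP-1 by ELISA. Gain or loss of signal fitted bidirectionally vs DMSO baseline. Cytotoxicity: SRB stain (0.1% after 10% TCA fixation), read 560 nm, parallel cultures.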

[8] = read-out: Human Leukocyte Antigen - DR isotype (HLADR), HLA-DRA (gene 3122); experiment: BSK_3C_HLADR: BioMAP Diversity Plus: 3C Assay for Human Leukocyte Antigen - DR isotype (HLADR) Biomarker Activity (AID 2283019); conditions: primary human endothelial cells (HUVEC); actives raise or lower the signal;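 on outcome: ELISA of cell-surface HLA-DR on HUVEC 24 h after dosing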
How it was run: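 Endothelial cells from human umbilical vein are treated with test chemical; after 24 h, HLA-DR levels are measured by ELISA. Data are fitted in both directions using DMSO as the baseline.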

[9] = read-out: Interleukin-8 (IL8), CXCL8 (gene 3576); experiment: BSK_3C_IL8: BioMAP Diversity Plus: 3C Assay for Interleukin-8 (IL8) Biomarker Activity (AID 2283020); conditions: primary human endothelial cells (HUVEC); actives raise or lower the signal
How it was run: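 HUVEC, 3C stimulation; 24 h compound exposure; IL-8 read by ELISA; gain or loss of signal fitted relative to DMSO control.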

[10] = read-out: Monokine induced gamma interferon (MIG), CXCL9 (gene 4283); experiment: BSK_3C_MIG: BioMAP Diversity Plus: 3C Assay for Monokine induced gamma interferon (MIG) Biomarker Activity (AID 2283021); conditions: primary human endothelial cells (HUVEC); actives raise or lower the signal;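 on AC50: MIG protein level measured by immunoassay in the treated endothelial cultures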
How it was run: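 HUVEC, 3C system; 24 h chemical exposure; MIG by ELISA; bidirectional fit vs DMSO baseline.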

[11] = read-out: Matrix Metallopeptidase 1 (MMP1), MMP1 (gene 4312); experiment: BSK_BE3C_MMP1: BioMAP Diversity Plus: BE3C Assay for Matrix Metallopeptidase 1 (MMP1) Biomarker Activity (AID 2283024); conditions: primary human bronchial epithelial cells; actives raise or lower the signal
How it was run: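 ELISA read-out of MMP1 in human lung bronchial epithelial primary cultures, 24 h post-dose; bidirectional curve fit vs DMSO baseline, gain or loss of signal scored.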

[12] = BSK_3C_Vis: BioMAP Diversity Plus: 3C Assay for Morphology Visualization (AID 2283025); conditions: primary human endothelial cells (HUVEC);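 further: fitted both ways so gain or loss versus DMSO counts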;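 on AC50: light microscopy image of cell morphology used as background control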
How it was run: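 HUVEC, 3C system; light microscopy of morphology at 24 h post-dose. Bidirectional fit vs DMSO baseline. Secondary readout, background-control function.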

[13] = read-out: Pselectin, SELP (gene 6403); experiment: BSK_4H_Pselectin: BioMAP Diversity Plus: 4H Assay for Pselectin Biomarker Activity (AID 2283026); conditions: primary human endothelial cells (HUVEC); actives raise or lower the signal
How it was run: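 HUVEC, 24 h chemical exposure; P-selectin read by ELISA. Bidirectional curve fit vs DMSO baseline; gain or loss of signal scored.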

[14] = BSK_4H_SRB: Viability Assessment in the BioMAP Diversity Plus: 4H Assay (AID 2283027); conditions: primary human endothelial cells (HUVEC);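 further: cells exposed to compound for 24 h before staining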;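 on AC50: curves fitted both ways versus DMSO so AC50 may be loss or gain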
How it was run: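 Cytotoxicity readout: sulforhodamine B (0.1%) staining of total protein after 10% TCA fixation, measured at 560 nm in human umbilical vein endothelium at 24 h. DMSO set the baseline; fitting was bidirectional.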

[15] = BSK_BE3C_SRB: Viability Assessment in the BioMAP Diversity Plus: BE3C Assay (AID 2283028); conditions: primary human bronchial epithelial cells;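 on AC50: fitted both ways so AC50 may mark signal gain or loss versus DMSO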
How it was run: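 Overt cytotoxicity was assessed as total protein in confluent human primary bronchial epithelial cultures 24 h after chemical addition, using 0.1% sulforhodamine B staining read at 560 nm.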

[16] = read-out: Thrombomodulin, THBD (gene 7056); experiment: BSK_3C_Thrombomodulin: BioMAP Diversity Plus: 3C Assay for Thrombomodulin Biomarker Activity (AID 2283029); conditions: primary human endothelial cells (HUVEC); actives raise or lower the signal
How it was run: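 HUVEC, 3C conditions; compound 24 h; thrombomodulin by ELISA; bidirectional curve fit vs DMSO baseline; parallel SRB total-protein staining for cytotoxicity.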

[17] = read-out: Urokinase-type plasminogen activator receptor (uPAR), PLAUR (gene 5329); experiment: BSK_4H_uPAR: BioMAP Diversity Plus: 4H Assay for Urokinase-type plasminogen activator receptor (uPAR) Biomarker Activity (AID 2283030); conditions: primary human endothelial cells (HUVEC); actives raise or lower the signal
How it was run: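 Chemicals are dosed onto human vascular endothelial primary cells (umbilical vein). After 24 h, uPAR is read by ELISA. Gain or loss of signal is fitted relative to DMSO.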

[18] = target: Retinoic acid receptor RXR-alpha (Homo sapiens) (UniProt P19793); experiment: ATG_RXRa_TRANS: Attagene TRANS-FACTORIAL HepG2 Assay for human Retinoid X Receptor alpha (RXRa) (AID 2283012; active means hit-call score of the fitted dose curve at least 0.9, where 1 is the maximum)
Chain of Retinoic acid receptor RXR-alpha (Homo sapiens) (P19793 whole entry, looked up, the tested form may be a part): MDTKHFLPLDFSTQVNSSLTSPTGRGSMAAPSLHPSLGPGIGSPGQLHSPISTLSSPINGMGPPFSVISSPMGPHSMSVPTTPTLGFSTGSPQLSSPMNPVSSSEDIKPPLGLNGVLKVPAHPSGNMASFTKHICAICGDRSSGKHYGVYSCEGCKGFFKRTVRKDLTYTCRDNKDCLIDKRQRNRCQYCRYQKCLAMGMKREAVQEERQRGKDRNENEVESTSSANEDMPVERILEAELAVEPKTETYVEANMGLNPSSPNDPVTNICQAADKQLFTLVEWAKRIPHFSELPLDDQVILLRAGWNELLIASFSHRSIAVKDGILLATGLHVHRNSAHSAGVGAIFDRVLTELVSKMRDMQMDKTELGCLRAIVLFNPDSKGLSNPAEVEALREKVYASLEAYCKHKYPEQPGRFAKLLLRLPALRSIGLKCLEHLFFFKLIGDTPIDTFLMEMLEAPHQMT
How it was run: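 Read-out: fluorescent reporter-transcript fragments quantified by capillary electrophoresis after RT-PCR. Transiently transfected HepG2 cells carrying GAL4-UAS reporters and NR-GAL4 chimeras were exposed to chemical for 24 h; activity scored as increase over DMSO.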

[19] = target: human Vitamin D Receptor (VDR), VDR (gene 7421) (UniProt P11473); experiment: ATG_VDR_TRANS: Attagene TRANS-FACTORIAL HepG2 Assay for human Vitamin D Receptor (VDR) (AID 2283022; active means hit-call score of the fitted dose curve at least 0.9, where 1 is the maximum)
Chain of human Vitamin D Receptor (VDR), VDR (gene 7421) (P11473 whole entry, looked up, the tested form may be a part): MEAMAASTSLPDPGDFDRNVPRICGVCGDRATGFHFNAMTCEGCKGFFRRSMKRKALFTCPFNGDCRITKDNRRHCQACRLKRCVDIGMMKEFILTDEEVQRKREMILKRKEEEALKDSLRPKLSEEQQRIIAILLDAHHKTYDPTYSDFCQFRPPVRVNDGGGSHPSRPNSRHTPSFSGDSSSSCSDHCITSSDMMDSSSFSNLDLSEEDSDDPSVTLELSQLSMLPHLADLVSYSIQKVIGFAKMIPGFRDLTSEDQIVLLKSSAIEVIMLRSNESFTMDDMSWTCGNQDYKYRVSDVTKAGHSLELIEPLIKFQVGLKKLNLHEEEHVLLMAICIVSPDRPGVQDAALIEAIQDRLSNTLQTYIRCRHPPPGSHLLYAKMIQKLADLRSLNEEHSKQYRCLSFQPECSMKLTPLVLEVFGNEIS
How it was run: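 Fluorescence of labelled reporter cDNA fragments, resolved by capillary electrophoresis, gives mRNA induction after 24 h treatment of HepG2 cells carrying transfected Gal4-fusion reporter units. Activity is fitted in the positive direction with DMSO as baseline.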

[20] = BSK_3C_SRB: Viability Assessment in the BioMAP Diversity Plus: 3C Assay (AID 2283023); conditions: primary human endothelial cells (HUVEC);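 further: cells read 24 h after compound dosing; fitted both ways against DMSO so a hit may be signal rise or drop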
How it was run: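 Cells were dosed with chemical, cultured 24 h, fixed with 10% TCA, stained with 0.1% SRB and read at 560 nm. Human umbilical vein endothelium was used; DMSO served as negative control and baseline.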

Chain of E-selectin (Homo sapiens) (P16581 whole entry, looked up): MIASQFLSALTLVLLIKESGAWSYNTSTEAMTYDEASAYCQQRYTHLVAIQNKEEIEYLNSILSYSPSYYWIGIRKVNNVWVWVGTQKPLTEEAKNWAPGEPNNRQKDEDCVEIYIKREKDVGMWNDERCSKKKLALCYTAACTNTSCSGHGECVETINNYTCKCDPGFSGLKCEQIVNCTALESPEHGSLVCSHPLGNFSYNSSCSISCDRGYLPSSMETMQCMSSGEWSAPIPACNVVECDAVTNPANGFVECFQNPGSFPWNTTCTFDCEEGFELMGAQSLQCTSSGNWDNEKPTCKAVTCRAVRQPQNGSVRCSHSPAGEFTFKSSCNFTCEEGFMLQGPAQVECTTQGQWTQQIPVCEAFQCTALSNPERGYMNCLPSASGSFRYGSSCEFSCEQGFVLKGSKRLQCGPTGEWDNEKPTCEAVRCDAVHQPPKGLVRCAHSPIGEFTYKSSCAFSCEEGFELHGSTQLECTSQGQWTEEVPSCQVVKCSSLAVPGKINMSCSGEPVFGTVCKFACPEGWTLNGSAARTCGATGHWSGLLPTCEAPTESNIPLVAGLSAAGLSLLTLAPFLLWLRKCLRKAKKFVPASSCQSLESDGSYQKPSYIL

## CNC(=O)ON=C(C)SC
[1]
  outcome: inactive
[2]
  outcome: inactive
[3]
  outcome: inactive
[4]
  outcome: inactive
[5]
  outcome: inactive
[6]
  outcome: inactive
[7]
  outcome: inactive
[8]
  outcome: inactive
[9]
  outcome: inactive
[10]
  outcome: inactive
[11]
  outcome: inactive
[12]
  outcome: inactive
[13]
  outcome: inactive
[14]
  outcome: inactive
[15]
  outcome: inactive
[16]
  outcome: inactive
[17]
  outcome: inactive

## CC(C)N(C(=O)SCC(Cl)=C(Cl)Cl)C(C)C
[18]
  outcome: inactive
[3]
  outcome: inactive
[4]
  AC50: 30.7 µM (active)
[5]
  outcome: inactive
[6]
  AC50: 31.1 µM (active)
[7]
  AC50: 32.2 µM (active)
[8]
  AC50: 32.9 µM (active)
[10]
  AC50: 38.3 µM (active)
[11]
  outcome: inactive
[12]
  AC50: 37.2 µM (active)
[13]
  AC50: 31.5 µM (active)
[14]
  AC50: 33.4 µM (active)
[15]
  outcome: inactive
[16]
  outcome: inactive
[17]
  AC50: 31.4 µM (active)

## CC1(C(=O)Nc2ccc(O)c(Cl)c2Cl)CCCCC1
[2]
  outcome: inactive
[18]
  outcome: inactive
[4]
  outcome: inactive
[5]
  outcome: inactive
[6]
  outcome: inactive
[7]
  outcome: inactive
[8]
  outcome: inactive
[9]
  outcome: inactive
[10]
  outcome: inactive
[19]
  outcome: inactive
[11]
  outcome: inactive
[12]
  outcome: inactive
[13]
  outcome: inactive
[14]
  outcome: inactive
[15]
  AC50: 17.8 µM (active)
[16]
  outcome: inactive
[17]
  outcome: inactive

## C[N+]1(C)CCCCC1
[2]
  outcome: inactive
[18]
  outcome: inactive
[3]
  outcome: inactive
[4]
  outcome: inactive
[5]
  outcome: inactive
[6]
  outcome: inactive
[7]
  outcome: inactive
[8]
  outcome: inactive
[10]
  outcome: inactive
[20]
  outcome: inactive
[11]
  outcome: inactive
[12]
  outcome: inactive
[13]
  outcome: inactive
[14]
  outcome: inactive
[15]
  outcome: inactive
[16]
  outcome: inactive
[17]
  outcome: inactive

## CC1=NNC(=O)N(/N=C/c2cccnc2)C1
[18]
  outcome: inactive
[3]
  outcome: inactive
[4]
  outcome: inactive
[5]
  outcome: inactive
[6]
  outcome: inactive
[7]
  outcome: inactive
[8]
  outcome: inactive
[9]
  outcome: inactive
[10]
  outcome: inactive
[19]
  outcome: inactive
[11]
  outcome: inactive
[12]
  outcome: inactive
[13]
  outcome: inactive
[14]
  outcome: inactive
[15]
  outcome: inactive
[16]
  outcome: inactive
[17]
  outcome: inactive

## CCC(=O)Nc1ccc(Cl)c(Cl)c1
[2]
  outcome: inactive
[18]
  outcome: inactive
[3]
  outcome: inactive
[4]
  outcome: inactive
[5]
  outcome: inactive
[6]
  outcome: inactive
[7]
  outcome: inactive
[8]
  AC50: 6.03 µM (active)
[10]
  outcome: inactive
[20]
  outcome: inactive
[11]
  outcome: inactive
[12]
  AC50: 9.8 µM (active)
[13]
  outcome: inactive
[14]
  outcome: inactive
[15]
  outcome: inactive
[16]
  outcome: inactive
[17]
  outcome: inactive

## COP(=O)(OC)OC(Br)C(Cl)(Cl)Br (centres undefined)
[4]
  AC50: 30.1 µM (active)
[5]
  AC50: 29.8 µM (active)
[6]
  AC50: 35.6 µM (active)
[7]
  AC50: 30.1 µM (active)
[8]
  AC50: 14.9 µM (active)
[9]
  AC50: 34.9 µM (active)
[10]
  AC50: 35.2 µM (active)
[11]
  outcome: inactive
[12]
  AC50: 16.3 µM (active)
[13]
  AC50: 13.2 µM (active)
[14]
  AC50: 29 µM (active)
[15]
  AC50: 25 µM (active)
[16]
  outcome: inactive
[17]
  AC50: 27.9 µM (active)
